Our source for the growth inhibition, inhibition and outcome values is PubChem BioAssay.

A short description of assay [1]: antimalarial activity against Dd2 strain (AID 2302;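 active = growth inhibition above 50% at the single 2 µM test dose, taken to imply half-maximal potency below 2 µM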;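 also: 0% = DMSO untreated growth and 100% = chloroquine plus artemisinin killed control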). Conditions: P. falciparum Dd2 in RBCs, LDH growth readout, 72 h; at 2 µM; stronger effect = higher value.
The nature of assay [2]: human hepatoma cell viability loss – ATP luminescence, cytotoxicity control for P. falciparum antimalarial project, primary screen (AID 2303;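 active = inhibition above 50%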;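 also: 0% = DMSO wells and 100% = digitonin-killed cells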). Conditions: HepG2 viability, 24-48 h, at 10 µM, stronger effect = higher value.
The target in assay [3] is L-lactate dehydrogenase (Plasmodium falciparum (isolate CDC / Honduras)) (UniProt Q27743). Nature of the assay: PfLDH activity inhibition – cell lysate, 3D7 strain, counter-screen for P. falciparum growth inhibition project (AID 2304).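 Also: 0% = vehicle and 100% = reference inhibitor.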 The settings on record: P. falciparum 3D7 crude extract, LDH APAD/NBT absorbance; at 2 µM; stronger effect = higher value. On the technique in general: The purpose of a counterscreen is to sort out artefacts and off-target activity.

Assay [4] in a line: inhibition of 3D7 malaria parasite growth – strain 3D7 (AID 2306).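 Also: 0% = DMSO wells and 100% = chloroquine plus artemisinin control wells.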 The settings on record: P. falciparum 3D7 erythrocytic growth, LDH absorbance, 72 h; at 2 µM; stronger effect = higher value.
In assay [5] the target is Calcium-dependent protein kinase 1 (Plasmodium falciparum (isolate 3D7)) (UniProt P62344). Nature of the assay: PfCDPK1 kinase inhibitors, biochemical, TCAMS library (AID 1159585; cut-off not given, nearly all actives have IC50 up to about 0.98 µM;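 also: inhibitors leave more ATP so luminescence rises with inhibition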). The settings on record: recombinant PfCDPK1, Kinase-Glo ATP depletion luminescence. (In general: Kinase-Glo reads ATP consumption through a luciferase reaction.)
Assay [6] has as its target Plasmodium falciparum protein kinase 6 (PK6, PF3D7_1337100) (UniProt Q8IDW1). Nature of the assay: PfPK6 kinase inhibitors, biochemical, TCAMS library (AID 1159586). Conditions: recombinant PfPK6, Kinase-Glo ATP depletion luminescence.
For assay [7], the target named is Protein kinase 7 (PK7), Plasmodium falciparum 3D7 (PF3D7_0213400) (UniProt Q7YTF7). Nature of the assay: inhibition of Plasmodium PK7 catalytic activity – biochemical, TCAMS antimalarial set, Kinase-Glo luminescence (AID 1159587). Conditions: recombinant PfPK7, Kinase-Glo ATP depletion luminescence.
Assay [8] concerns the target Calcium-dependent protein kinase 4 (Plasmodium falciparum (isolate 3D7)) (UniProt Q8IBS5). Nature of the assay: PfCDPK4 kinase inhibitors, biochemical, TCAMS library (AID 1159588; cut-off not given, nearly all actives have IC50 up to about 0.91 µM). The settings on record: recombinant PfCDPK4, Kinase-Glo ATP depletion luminescence.

Molecules are shown by their SMILES. Values without a mark were called inactive. For some of these results: Potency and affinity values are given separately. Calls of active or inactive are those of the source. Unless noted, no rule for the calls is given here.

Chain of Plasmodium falciparum protein kinase 6 (PK6, PF3D7_1337100) (Q8IDW1 1-305): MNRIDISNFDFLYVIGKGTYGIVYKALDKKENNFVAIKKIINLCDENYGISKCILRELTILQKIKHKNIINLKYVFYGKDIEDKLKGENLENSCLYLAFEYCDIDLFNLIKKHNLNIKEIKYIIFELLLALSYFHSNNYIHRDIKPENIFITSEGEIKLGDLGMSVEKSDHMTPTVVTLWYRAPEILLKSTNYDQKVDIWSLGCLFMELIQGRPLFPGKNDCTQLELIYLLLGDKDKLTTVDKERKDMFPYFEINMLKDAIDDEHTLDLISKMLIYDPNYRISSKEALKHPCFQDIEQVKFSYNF
Chain of L-lactate dehydrogenase (Plasmodium falciparum (isolate CDC / Honduras)) (Q27743 whole entry, looked up): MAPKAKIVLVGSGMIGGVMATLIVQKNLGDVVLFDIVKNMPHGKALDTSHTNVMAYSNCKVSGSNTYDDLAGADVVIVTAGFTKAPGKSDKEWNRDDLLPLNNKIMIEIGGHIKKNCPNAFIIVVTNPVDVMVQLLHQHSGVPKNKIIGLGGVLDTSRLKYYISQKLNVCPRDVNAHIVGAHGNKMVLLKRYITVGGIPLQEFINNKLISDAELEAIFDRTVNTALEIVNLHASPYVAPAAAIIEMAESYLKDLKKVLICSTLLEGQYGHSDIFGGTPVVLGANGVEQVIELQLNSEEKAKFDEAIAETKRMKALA
Chain of Calcium-dependent protein kinase 4 (Plasmodium falciparum (isolate 3D7)) (Q8IBS5 whole entry, looked up): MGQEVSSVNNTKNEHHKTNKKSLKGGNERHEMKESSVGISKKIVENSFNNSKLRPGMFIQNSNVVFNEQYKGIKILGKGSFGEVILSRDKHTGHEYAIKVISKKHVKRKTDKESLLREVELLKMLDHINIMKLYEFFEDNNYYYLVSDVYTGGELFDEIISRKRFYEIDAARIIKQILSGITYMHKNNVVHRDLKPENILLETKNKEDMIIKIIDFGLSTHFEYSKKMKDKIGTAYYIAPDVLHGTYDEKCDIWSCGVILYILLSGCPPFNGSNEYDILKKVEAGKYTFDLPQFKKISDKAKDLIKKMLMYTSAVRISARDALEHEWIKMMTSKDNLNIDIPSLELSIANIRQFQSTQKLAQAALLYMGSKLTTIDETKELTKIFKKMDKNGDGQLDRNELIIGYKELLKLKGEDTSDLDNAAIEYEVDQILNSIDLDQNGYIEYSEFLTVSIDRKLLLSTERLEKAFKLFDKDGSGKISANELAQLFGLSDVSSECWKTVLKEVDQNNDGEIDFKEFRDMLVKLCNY
Chain of Protein kinase 7 (PK7), Plasmodium falciparum 3D7 (PF3D7_0213400) (Q7YTF7 1-343): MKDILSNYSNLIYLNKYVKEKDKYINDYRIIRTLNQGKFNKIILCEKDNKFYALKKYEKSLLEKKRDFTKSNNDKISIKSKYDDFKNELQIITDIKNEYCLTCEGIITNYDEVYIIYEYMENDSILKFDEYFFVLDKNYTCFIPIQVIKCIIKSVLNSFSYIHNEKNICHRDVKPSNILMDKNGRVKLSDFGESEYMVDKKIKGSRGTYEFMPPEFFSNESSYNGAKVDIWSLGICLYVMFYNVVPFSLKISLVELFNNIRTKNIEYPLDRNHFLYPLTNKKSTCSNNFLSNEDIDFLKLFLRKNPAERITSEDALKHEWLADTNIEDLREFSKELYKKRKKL
Chain of Calcium-dependent protein kinase 1 (Plasmodium falciparum (isolate 3D7)) (P62344 whole entry, looked up): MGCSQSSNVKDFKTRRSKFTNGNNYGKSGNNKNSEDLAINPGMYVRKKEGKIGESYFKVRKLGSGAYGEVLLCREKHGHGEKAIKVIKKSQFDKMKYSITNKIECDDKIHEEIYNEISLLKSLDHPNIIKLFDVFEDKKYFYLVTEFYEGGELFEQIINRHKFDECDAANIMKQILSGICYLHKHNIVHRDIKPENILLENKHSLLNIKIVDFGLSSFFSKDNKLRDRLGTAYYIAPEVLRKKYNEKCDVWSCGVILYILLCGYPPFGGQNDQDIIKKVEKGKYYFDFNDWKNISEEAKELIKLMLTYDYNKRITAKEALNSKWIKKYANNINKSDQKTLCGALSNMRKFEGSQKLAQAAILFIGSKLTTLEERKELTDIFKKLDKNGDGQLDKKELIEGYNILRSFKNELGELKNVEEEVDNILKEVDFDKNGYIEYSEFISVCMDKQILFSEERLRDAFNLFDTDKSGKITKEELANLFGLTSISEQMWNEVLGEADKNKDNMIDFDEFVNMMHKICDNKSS

One may read the inhibition as the change of the read-out against control, counted positive when it falls. With `OCCN1CCN(Cc2ccc(-c3ccc(-c4nc5ccc(C(F)(F)F)cc5[nH]4)s3)cc2)CC1`, the results for the growth inhibition in assay [1] and in assay [4] were 99% (active) and 101% (active), respectively. The inhibition in assay [2] is 65% (active); in assay [3], -7%. The result in assay [5], in assay [6], in assay [7] and in assay [8] was inactive.
Turning to `CCCC(CNC(=O)c1cc2c(Cl)cc(Cl)cc2[nH]1)CNc1cc(=O)c2ccccc2[nH]1` (stereo not given), the growth inhibition is 94% (active) in assay [1] and 100% (active) in assay [4]. For the same molecule, the inhibition was 9% in assay [2] and -5% in assay [3]. Besides, the result in assay [5], in assay [6], in assay [7] and in assay [8] was inactive.
Consider `CCCN(CCC)C(=O)c1cc(C(=O)N[C@@H](Cc2ccccc2)[C@H](O)CNC2CC2)cc(N2CCCCS2(=O)=O)c1`, for which the growth inhibition is 98% (active) in assay [1] and 100% (active) in assay [4]. Besides, the values for the inhibition in assay [2] and in assay [3] were -3% and 0%, respectively. Moreover, the result in assay [5], in assay [6], in assay [7] and in assay [8] was inactive.
In the case of `N#Cc1ccc(C(=O)Nc2cccc(-c3ccc(CN4CCCC4)cc3)c2)cc1`, the growth inhibition in assay [1] is -2%; in assay [4], 99% (active). Besides, the inhibition in assay [2] was 13%; in assay [3], -2%. The result in assay [5], in assay [6], in assay [7] and in assay [8] was inactive.
As to `N#CCCN1CCN(Cc2cccc(-c3ccc(-c4nc5ccccc5[nH]4)s3)c2)CC1`, the results for the growth inhibition in assay [1] and in assay [4] were 8% and 96% (active), respectively. Also, the inhibition in assay [2] was 48%; in assay [3], -4%. The outcome in assay [5], in assay [6], in assay [7] and in assay [8] was inactive.
On to `C[C@H](Cc1ccc(Oc2ccc(C[C@@H](C)NC[C@H](O)c3cccc(Cl)c3)cc2)cc1)NC[C@H](O)c1cccc(Cl)c1`, for which the growth inhibition in assay [1] is 96% (active); in assay [4], 100% (active). The inhibition in assay [2] was 99% (active); in assay [3], -3%. For the same molecule, the outcome in assay [5], in assay [6], in assay [7] and in assay [8] was inactive.
Consider `COc1ccc2nccc(N3CCN(CCNCc4ccc5c(n4)NC(=O)CO5)CC3)c2c1`, for which the growth inhibition in assay [1] was 5%; in assay [4], 92% (active). In addition, the inhibition was 18% in assay [2] and 5% in assay [3]. Also, the outcome in assay [5], in assay [6], in assay [7] and in assay [8] was inactive.
For `CN(C)C(CNc1ncnc2cc(Cl)ccc12)Cc1ccccc1` (stereo not given), the growth inhibition in assay [1] is 88% (active); in assay [4], 96% (active). The results for the inhibition in assay [2] and in assay [3] were 13% and -4%, respectively. The result in assay [5], in assay [6], in assay [7] and in assay [8] was inactive.
`O=C(Nc1ccc(Cl)cc1)c1cccc2[nH]c(C(F)(F)F)nc12`: the results for the growth inhibition in assay [1] and in assay [4] were 98% (active) and 93% (active), respectively. Moreover, the inhibition in assay [2] is 84% (active); in assay [3], -6%. For the same molecule, the outcome in assay [5], in assay [6], in assay [7] and in assay [8] was inactive.
Take `COc1ccc2nc(C)cc(NN=Cc3ccc([N+](=O)[O-])o3)c2c1`: the growth inhibition in assay [1] and in assay [4] was 100% (active) in each case. For the same molecule, the inhibition in assay [2] is 18%; in assay [3] it was -5%. Further, the result in assay [5], in assay [6], in assay [7] and in assay [8] was inactive.
Consider `Cc1cc(C)c(C)c(S(=O)(=O)N2CCCCC(c3ccc(F)c(F)c3)=N2)c1C`, for which the figures for the growth inhibition in assay [1] and in assay [4] were 60% (active) and 86% (active), respectively. For the same molecule, the inhibition is 5% in assay [2] and -3% in assay [3]. For the same molecule, the outcome in assay [5], in assay [6], in assay [7] and in assay [8] was inactive.
For `O=C(Nc1cccc(-c2cccc(-c3nc4ccc(F)cc4[nH]3)c2)c1)Nc1ccc2c(c1)OCO2`, the growth inhibition was 49% in assay [1] and 101% (active) in assay [4]. Also, the inhibition in assay [2] was 30%; in assay [3], -4%. The outcome in assay [5], in assay [6], in assay [7] and in assay [8] was inactive.
As to `OC(CN1c2ccccc2Sc2ccccc21)CN(C1CCCCC1)C1CCCCC1` (stereo not given), the growth inhibition was 96% (active) in assay [1] and 99% (active) in assay [4]. Besides, the inhibition in assay [2] was 46%; in assay [3], -5%. Further, the result in assay [5], in assay [6], in assay [7] and in assay [8] was inactive.
Consider `NC(=O)c1ccccc1OCC(=O)Nc1cccc(-c2ccc(-c3nc4ccccc4[nH]3)cc2)c1`, for which the growth inhibition was 46% in assay [1] and 95% (active) in assay [4]. The inhibition is 66% (active) in assay [2] and 4% in assay [3]. Moreover, the outcome in assay [5], in assay [6], in assay [7] and in assay [8] was inactive.
Regarding `CCCCCNc1nc2nc(N)nc(N)c2nc1-c1ccccc1`, the growth inhibition in assay [1] was -4%; in assay [4] it was 91% (active). Also, the figures for the inhibition in assay [2] and in assay [3] were 9% and -2%, respectively. The result in assay [5], in assay [6], in assay [7] and in assay [8] was inactive.
As for `CN(c1ccc(NC(=O)Nc2cc(C(F)(F)F)ccc2F)cc1)c1ccnc(NCCN2CCCC2)n1`, the growth inhibition was 1% in assay [1] and 93% (active) in assay [4]. Also, the inhibition in assay [2] was 94% (active); in assay [3] it was -2%. Moreover, the result in assay [5], in assay [6], in assay [7] and in assay [8] was inactive.
As to `O=c1cc(NCCCNC2CCOc3c(I)cc(Cl)cc32)[nH]c2ccccc12` (stereo not given), the growth inhibition in assay [1] is 48%; in assay [4], 96% (active). For the same molecule, the inhibition was -10% in assay [2] and -1% in assay [3]. Besides, the result in assay [5], in assay [6], in assay [7] and in assay [8] was inactive.
`CCOC(=O)CNC(=O)N(CCN(Cc1ccccc1)C(=O)NCC(=O)OCC)Cc1ccccc1`: the growth inhibition in assay [1] was -1%; in assay [4] it was 98% (active). In addition, the inhibition in assay [2] was 9%; in assay [3] it was 5%. The result in assay [5], in assay [6], in assay [7] and in assay [8] was inactive.
For `CCN(CC)CCN(Cc1ccc(-c2ccc(C(F)(F)F)cc2)cc1)C(=O)Cn1c(CCc2cccc(F)c2F)cc(=O)c(C)c1C`, the figures for the growth inhibition in assay [1] and in assay [4] were 87% (active) and 97% (active), respectively. Further, the inhibition in assay [2] was 35%; in assay [3], -4%. Further, the outcome in assay [5], in assay [6], in assay [7] and in assay [8] was inactive.
As for `N#Cc1ccc(N2CCN(Cc3cccc(-c4cccc(-c5nc6ccc(C(F)(F)F)cc6[nH]5)c4)c3)CC2)nc1`, the growth inhibition in assay [1] was 50% (active); in assay [4], 99% (active). Further, the inhibition in assay [2] was 15%; in assay [3], 6%. Moreover, the result in assay [5], in assay [6], in assay [7] and in assay [8] was inactive.
